# Laboratory results: PubChem BioAssay (NCI)
# The panel holds about 83,000 compounds, 20% with a hit somewhere; the sample as a whole holds those more often.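 Activity criterion: percent growth below 10, measured after cells in 96-well plates were exposed to a single compound concentration for 48 hours.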 Active and inactive are the calls of the source.
# System: HCT-116 colon
# Assay: NCI-60 one-dose screen, 48 h (100 = growth as untreated, 0 = no growth, -100 = all killed)
# Conditions: 10 µM unless noted
row,Structure (SMILES),growth
1,O=C(O)Cn1ccc2ccccc21,96.9% (inactive)
2,Cc1ccc2nc(CN(CCN(Cc3nc4ccc(C)cc4[nH]3)Cc3nc4ccc(C)cc4[nH]3)Cc3nc4ccc(C)cc4[nH]3)[nH]c2c1,-96.3% (active)
3,CO[C@@]12[C@@H]3NC3CN1C1=C(C(=O)C(N)=C(C)C1=O)[C@@H]2COC(N)=O (stereo partly specified),6.78% (active)
4,COCCn1c(Nc2ccc(C(=O)NO)cc2)nc2ccccc21,19.4% (inactive)
5,N#Cc1c(NN)n(C2OC(CO)C(O)C2O)c2ncnc(N)c12 (stereo unspecified),2.09% (active)
6,CCCCCNCCCCCNc1cc(OC)cc2cccnc12,63.5% (inactive)
7,Cc1cc(O)ccc1C1=NN(c2ccc(S(N)(=O)=O)cc2)C(=O)CC1,23.3% (inactive)
8,CC(=O)OC1Oc2cc(C)c(C)cc2-c2oc(=O)c(-c3ccc(F)cc3)cc21 (stereo unspecified),32.2% (inactive)
9,CCCCCCCCCCCCCCCC1=NCC[N+]1(CCO)CCO,12.1% (inactive)
10,Nc1cc2nc3ccccc3oc-2cc1=O,45.1% (inactive)
11,CCOC(=O)C(=CNc1ccccc1Cl)C(=O)OCC,97.9% (inactive)
12,O=[N+]([O-])c1cc(F)c2cccnc2c1O,95.8% (inactive)
13,O=C1C=CC(=O)N1CO,104% (inactive)
14,COc1ccc(C2C=C(c3ccc(Cl)cc3)N=C3SC=CN32)cc1 (stereo unspecified),104% (inactive)
15,CCCCCc1c(C)[nH]c(/C=C2\N=C(c3ccc[nH]3)C=C2CC)c1C,-95.4% (active)
16,COc1ccc(CCN2COc3c([C@@H](C)CCC=C(C)C)ccc(C)c3C2)cc1OC,25.9% (inactive)
17,Cc1nc([C@H]2CC[C@H]3[C@@H]4CCC5=CC(=O)CC[C@]5(C)[C@H]4CC[C@]23C)cs1,28.3% (inactive)
18,CN(CCO)c1ccc(N2Cc3ccccc3OC3=C2C(=O)c2c(O)ccc(O)c2C3=O)cn1,-85.6% (active)

row,Structure (SMILES),growth
1,Fc1ccc(-c2nnc(N3CCOCC3)c3ccccc23)cc1,87.9% (inactive)
2,N#Cc1c(N)n(C2OC(CO)C(O)C2O)c2ncnc(N)c12 (stereo unspecified),4.76% (active)
3,CCCCCCCCCCCCCCCCCC1=NC(C)(C)CN1C(C)(C)CO,-100% (active)
4,CC(=O)OC1Oc2cc(C)c(C)cc2-c2oc(=O)c(-c3cc4ccccc4oc3=O)cc21 (stereo unspecified),81.1% (inactive)
5,SCc1ccc(CS)cc1,100% (inactive)
6,CC1=C(C(=O)Nc2ccc(F)cc2)C(c2ccccc2)C2=C(CC(C)(C)CC2=O)N1 (stereo unspecified),73.6% (inactive)
7,O=C(C(=O)c1cccnc1)c1cccnc1,99.8% (inactive)
8,Clc1ccc2c(c1)-n1cccc1C(c1ccc3ccccc3c1)=NC2,66.4% (inactive)
9,F,8.71% [6.87 mM] (active)
10,COc1cccc(OCC(O)CN2CCN(c3ccccc3)CC2)c1 (stereo unspecified),112% (inactive)
11,CSCCC1NC(=O)C(C(C)=Nc2ccccc2)=C1O (stereo unspecified),107% (inactive)
12,CC(OC(=O)Nc1cccc(Cl)c1)C(=O)O (stereo unspecified),97.2% (inactive)
13,C1=C\CCCCN2CC[C@H]3[C@H](CCCC/C=C\CCCN4C[C@@H](CCCCC/1)C[C@@H]3C4)C2,43.6% (inactive)
14,CCOc1c(C#N)c2c(N)ncnc2n1C1OC(CO)C(O)C1O (stereo unspecified),3.41% (active)
15,COc1cc(/C=C/c2ccc3c(Br)cc(Br)c(O)c3n2)ccc1O,1.68% (active)
16,Cc1ccc(O)c(Cc2ccccc2)c1,98% (inactive)
17,c1ccc2c(c1)cnc1ccccc12,100% (inactive)
18,O=C(Nc1ccc(Oc2ccc(NC(=O)Nc3ccccc3Cl)cc2)cc1)Nc1ccccc1Cl,29.2% (inactive)
